The source made the active and inactive calls.

Here are results for 8 compounds from PubChem BioAssay.

Experiment [1] in a line: E. coli DRC41 culture turbidity changes, primary screen, E. coli filamentation inducer project, strain DRC41, OD650, 48 h (AID 1152).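 Further: E. coli MC1000 strain DRC41 lacking acrAB efflux pump and sulA.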 The note with it: E. coli DRC41 (acrAB sulA), higher = more signal, called active from +8 up or from −8 down.
The nature of experiment [2]: small-molecule binders of probe aLefty1, primary screen, biochemical, small-molecule microarray, 635/667 nm fluorescence (AID 1153).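 Further: score merges spot fluorescence with signal-to-noise ratio from the scanned slide images.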 The note with it: higher = more signal.
Experiment [3] in a line: PSAC antagonists in infected red cells, primary screen, cell-based, P. falciparum Indochina, OD700, 1 h (AID 1154). The note with it: P. falciparum Indochina infected RBC osmotic lysis, higher = more signal, called active from +8 up or from −8 down.
Experiment [4] in a line: PSAC antagonists in infected red cells, primary screen, cell-based, P. falciparum Indochina, OD700, 2 h (AID 1155).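 Further: lysis reports solute entry through the parasite surface anion channel PSAC; channel blockers reduce lysis of infected cells.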 The note with it: P. falciparum Indochina infected erythrocytes, osmotic lysis OD700; higher = more signal, called active from +8 up or from −8 down.
Experiment [5] in a line: osmotic lysis modulators in infected erythrocytes, primary screen, PSAC antagonist project, cell-based, P. falciparum Indochina, OD700, 3 h (AID 1156). As to conditions: higher = more signal, called active from +8 up or from −8 down.
Experiment [6] in a line: PSAC antagonists in infected red cells, primary screen, cell-based, P. falciparum Indochina, OD700, 18 h (AID 1157). The note with it: P. falciparum Indochina infected erythrocytes, osmotic lysis OD700, 18 h; higher = more signal, called active from +8 up or from −8 down.
Experiment [7] in a line: modulators of S6 phosphorylation in cells, primary screen, cell-based, A549, cytoblot, luminescence, serum-stimulated (AID 1158).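 Further: serum-stimulated A549 lung adenocarcinoma cells; signal is phosphorylated S6 detected by cytoblot immunostaining with HRP secondary.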 The note with it: A549 phospho-S6 cytoblot, 5 h, higher = more signal.
Experiment [8] has as its target NADPH oxidase 2 (Homo sapiens) (UniProt P04839). Briefly: NOX2-dependent H2O2 signal modulators, primary screen, NOX inhibitor project, cell-based, HEK293-NOX2, PMA-stimulated, Amplex Red fluorescence (AID 1159). Further: test concentration not given here. As to conditions: 45 min, higher = more signal, called active from +8 up or from −8 down.
The target in experiment [9] is NADPH oxidase 4 (Homo sapiens) (UniProt Q9NPH5). Put plainly: NOX4-dependent H2O2 signal modulators, primary screen, NOX inhibitor project, cell-based, HEK293-NOX4, tetracycline-induced, Amplex Red fluorescence (AID 1160). The note with it: 45 min, higher = more signal, called active from +8 up or from −8 down.
In experiment [10] the target is NADPH oxidase 5 (Homo sapiens) (UniProt Q96PH1). Briefly: NOX5-dependent H2O2 signal modulators, primary screen, NOX inhibitor project, cell-based, HEK293-NOX5, Amplex Red fluorescence (AID 1161). The note with it: HEK293-NOX5, ionomycin, 45 min, higher = more signal.
A short description of experiment [11]: A549 cell viability effects, profiling panel, calcein-AM fluorescence, 48 h, basal (AID 1162). Further: test concentration not given here. The note with it: higher = more signal.
Experiment [12] in a line: adipocyte viability effects, profiling panel, cell-based, 3T3-L1 adipocytes, calcein-AM fluorescence, 48 h, basal (AID 1163). Further: test concentration not given here. As to conditions: 3T3-L1 adipocytes viability, higher = more signal.
A short description of experiment [13]: HepG2 cell viability effects, profiling panel, calcein-AM fluorescence, 48 h, basal (AID 1164). Further: test concentration not given here. As to conditions: higher = more signal.
A short description of experiment [14]: MM1S cell viability effects, profiling panel, calcein-AM fluorescence, 48 h, basal (AID 1165).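 Further: viability of MM1S multiple myeloma cells under basal unstimulated conditions; test concentration not given here.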 The note with it: higher = more signal.
Experiment [15] is described as follows: basal RPMI8226 viability, no added stimulus, profiling panel, cell-based, calcein-AM fluorescence, 48 h, PK04 Diversity Set (AID 1166).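 Further: cells grown under basal conditions without added stimulus; test concentration not given here.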 As to conditions: RPMI8226 myeloma viability, higher = more signal.
Experiment [16] is described as follows: basal HepG2 mitochondrial membrane potential changes, profiling panel, cell-based, JC-1 fluorescence, 24 h, 100 nL compound (AID 1167). Further: test concentration not given here. As to conditions: higher = more signal.
Experiment [17] in a line: basal 3T3-L1 adipocyte mitochondrial potential changes, profiling panel, cell-based, JC-1 fluorescence, 3T3-L1 adipocytes, 24 h, 100 nL compound (AID 1168). Further: test concentration not given here. As to conditions: JC-1 mitochondrial fluorescence, higher = more signal, called active from +8 up or from −8 down.
Experiment [18] can be described thus: basal RPMI8226 mitochondrial membrane potential changes, profiling panel, cell-based, JC-1 fluorescence, 24 h, 100 nL compound (AID 1169). Further: test concentration not given here. The note with it: RPMI8226 myeloma, JC-1 mitochondrial potential fluorescence, higher = more signal.
Experiment [19] is described as follows: basal MM1S mitochondrial membrane potential changes, profiling panel, cell-based, JC-1 fluorescence, 24 h, 100 nL compound (AID 1170). Further: test concentration not given here. The note with it: higher = more signal.
The nature of experiment [20]: A549 lung cancer cell viability effects, profiling panel, resazurin fluorescence, 24 h, PK04 Diversity Set (AID 1171). Further: test concentration not given here. The note with it: higher = more signal, called active from +8 up or from −8 down. (The colour change of resazurin is a common sign of viable cells or microbes.)

Sequence of NADPH oxidase 4 (Homo sapiens) (Q9NPH5 whole entry, looked up): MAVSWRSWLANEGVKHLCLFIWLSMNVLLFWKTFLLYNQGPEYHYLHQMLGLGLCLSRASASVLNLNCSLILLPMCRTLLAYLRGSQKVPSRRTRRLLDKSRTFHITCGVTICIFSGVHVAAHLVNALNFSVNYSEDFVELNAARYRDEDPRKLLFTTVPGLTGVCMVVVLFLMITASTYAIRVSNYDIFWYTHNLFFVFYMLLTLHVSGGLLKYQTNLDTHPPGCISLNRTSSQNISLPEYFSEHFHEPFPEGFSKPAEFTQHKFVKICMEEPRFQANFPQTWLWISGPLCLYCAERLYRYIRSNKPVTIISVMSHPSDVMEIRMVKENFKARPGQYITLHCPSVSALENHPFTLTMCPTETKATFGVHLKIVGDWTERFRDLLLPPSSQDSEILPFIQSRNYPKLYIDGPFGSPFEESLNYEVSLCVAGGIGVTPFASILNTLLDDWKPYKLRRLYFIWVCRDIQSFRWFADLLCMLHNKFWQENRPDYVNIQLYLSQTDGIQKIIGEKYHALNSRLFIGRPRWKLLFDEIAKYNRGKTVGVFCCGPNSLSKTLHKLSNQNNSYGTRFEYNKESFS
Sequence of NADPH oxidase 5 (Homo sapiens) (Q96PH1 whole entry, looked up): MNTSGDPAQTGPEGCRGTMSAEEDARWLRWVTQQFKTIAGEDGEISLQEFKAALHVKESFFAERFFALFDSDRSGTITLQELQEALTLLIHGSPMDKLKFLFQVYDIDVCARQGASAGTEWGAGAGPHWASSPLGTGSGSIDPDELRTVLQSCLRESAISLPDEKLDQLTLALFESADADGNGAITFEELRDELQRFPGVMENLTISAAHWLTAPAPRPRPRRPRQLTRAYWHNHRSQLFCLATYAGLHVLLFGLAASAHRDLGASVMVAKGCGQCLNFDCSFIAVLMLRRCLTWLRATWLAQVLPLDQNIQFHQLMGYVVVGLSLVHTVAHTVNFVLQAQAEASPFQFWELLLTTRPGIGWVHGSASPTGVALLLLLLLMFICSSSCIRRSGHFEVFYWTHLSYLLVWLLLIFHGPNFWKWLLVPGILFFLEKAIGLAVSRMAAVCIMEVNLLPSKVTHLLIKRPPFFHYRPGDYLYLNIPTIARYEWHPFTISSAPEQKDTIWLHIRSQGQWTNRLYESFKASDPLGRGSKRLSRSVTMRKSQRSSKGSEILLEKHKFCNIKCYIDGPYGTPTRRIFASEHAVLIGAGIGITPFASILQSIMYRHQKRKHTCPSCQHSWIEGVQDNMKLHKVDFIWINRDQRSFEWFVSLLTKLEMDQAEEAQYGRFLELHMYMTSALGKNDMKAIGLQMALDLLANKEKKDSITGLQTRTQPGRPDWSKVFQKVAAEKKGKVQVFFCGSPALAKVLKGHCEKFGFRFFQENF
Sequence of NADPH oxidase 2 (Homo sapiens) (P04839 whole entry, looked up): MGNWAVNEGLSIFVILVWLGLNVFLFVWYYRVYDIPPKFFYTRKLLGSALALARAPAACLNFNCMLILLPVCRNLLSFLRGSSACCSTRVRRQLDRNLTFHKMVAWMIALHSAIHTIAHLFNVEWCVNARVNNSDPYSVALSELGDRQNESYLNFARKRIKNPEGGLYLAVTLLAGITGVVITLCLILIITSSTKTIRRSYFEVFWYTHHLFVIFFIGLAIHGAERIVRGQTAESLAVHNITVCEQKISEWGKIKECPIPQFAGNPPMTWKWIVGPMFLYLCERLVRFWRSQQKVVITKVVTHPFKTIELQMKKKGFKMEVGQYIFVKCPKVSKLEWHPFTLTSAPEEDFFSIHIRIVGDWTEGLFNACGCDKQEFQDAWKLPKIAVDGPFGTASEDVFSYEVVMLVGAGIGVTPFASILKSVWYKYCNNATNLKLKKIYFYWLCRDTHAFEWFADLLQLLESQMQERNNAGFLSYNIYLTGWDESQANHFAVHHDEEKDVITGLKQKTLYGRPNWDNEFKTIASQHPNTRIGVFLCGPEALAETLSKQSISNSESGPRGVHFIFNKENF

`C=CCOC(=O)[C@H]1[C@@H]2C(=O)O[C@@H](c3ccccc3)[C@@H](c3ccccc3)N2[C@@H](c2ccc(OCCOC(=O)[C@H]3C[C@H]4C(=O)N[C@@H](CC(C)C)C(=O)N4[C@H]3c3ccc(O)cc3)cc2)[C@]12C(=O)Nc1ccc(I)cc12`: the z-score is -1.1 (inactive) in [1]; -0.414 (inactive) in experiment [3]; 0.739 (inactive) in experiment [4]; -0.483 (inactive) in experiment [5]; 0.47 (inactive) in [6]; -0.182 in [7]. Also, the z-score in experiment [8] is 1.82 (inactive); in experiment [9], 0.43 (inactive); in experiment [10], 0.982; in [11], 0.709; in experiment [12] it was -0.212; in [13] it was 1.8. In addition, the z-score in [14] is -2.02; in [15], 0.0851; in [16], -0.626; in experiment [17], -0.804 (inactive); in [18], -0.418; in [19], -0.859. In addition, the z-score in [20] was 0.0559 (inactive). Further, the composite z-score in experiment [2] is 0.0839.
As for `COC(=O)[C@@]1(Cc2ccc(OC)cc2)[C@H]2c3cc(C(=O)N4CCCC4)n(Cc4ccsc4Br)c3C[C@H]2CN1C(=O)c1ccccc1`, the z-score in [1] was -0.68 (inactive); in experiment [3], 0.538 (inactive); in experiment [4], -0.155 (inactive); in experiment [5], 0.0114 (inactive); in [6], 0.469 (inactive); in experiment [7], 0.0613. Further, the z-score was 0.289 (inactive) in experiment [8]; -0.137 (inactive) in experiment [9]; -1.24 in experiment [10]; -1.92 in experiment [11]; -0.793 in [12]; -0.119 in [13]. Also, the z-score in [14] was -3.3; in [15], -4.43; in experiment [16], 0.321; in [17], -1.05 (inactive); in experiment [18], -0.822; in [19], -2.91. The z-score in experiment [20] was -2.75 (inactive). Besides, in experiment [2], the composite z-score amounted to 0.0429.
As for `CCc1oc(CC[C@@H](CO)NC(=O)NCCn2cc(C3(O)CCCCC3)nn2)c(C(=O)OC)c1C(=O)OC`, the z-score was -1.26 (inactive) in experiment [1]; 25.6 (active) in experiment [3]; 7.39 (inactive) in [4]; 0.709 (inactive) in [5]; 1.07 (inactive) in [6]; -0.524 in experiment [7]. In addition, the z-score in [8] is -1.59 (inactive); in experiment [9] it was -0.491 (inactive); in experiment [10] it was -1.14; in [11] it was -0.0645; in [12] it was -0.33; in experiment [13], -0.68. Moreover, the z-score was -0.0035 in [14]; 0.0168 in [15]; -0.176 in [16]; -0.0732 (inactive) in experiment [17]; 0.756 in [18]; 0.14 in experiment [19]. The z-score in [20] is -0.892 (inactive). The composite z-score in [2] is 0.0768.
Regarding `COc1cc2c(cc1O)C(C1CC1)N(Cc1cc3c(cc1Br)OCO3)CC2` (stereo not given), the z-score in [1] was -1.46 (inactive); in experiment [3] it was 9.09 (active); in experiment [4], 1.17 (inactive); in experiment [5] it was 0.838 (inactive); in experiment [6], 0.72 (inactive); in experiment [7], -0.074. Further, the z-score is -6.19 (inactive) in [8]; -3.97 (inactive) in [9]; -4.81 in experiment [10]; -3.4 in experiment [11]; -0.204 in experiment [12]; -3.79 in [13]. Besides, the z-score in experiment [14] is -3.15; in experiment [15] it was -4.48; in experiment [16], -1.85; in experiment [17], -0.457 (inactive); in experiment [18] it was -0.472; in experiment [19] it was -2.08. For the same compound, the z-score in experiment [20] was -4.06 (inactive). Further, the composite z-score in experiment [2] is -0.263.
For `C=CCOC(=O)[C@H]1[C@@H]2C(=O)O[C@@H](c3ccccc3)[C@@H](c3ccccc3)N2[C@@H](c2ccc(OCCOC(=O)[C@H]3C[C@H]4C(=O)N5CCC[C@H]5C(=O)N4[C@H]3c3ccc(O)cc3)cc2)[C@]12C(=O)Nc1ccc(I)cc12`, the z-score was 0.917 (inactive) in [1]; 0.234 (inactive) in experiment [3]; -0.588 (inactive) in experiment [4]; -1.27 (inactive) in experiment [5]; -1.39 (inactive) in experiment [6]; 0.555 in experiment [7]. Besides, the z-score in experiment [8] is -1.32 (inactive); in experiment [9], -1.09 (inactive); in experiment [10] it was -0.351; in [11], 0.321; in [12] it was 1.47; in experiment [13] it was -0.167. The z-score in [14] is -0.484; in experiment [15], -0.231; in experiment [16], -0.518; in experiment [17] it was -0.32 (inactive); in experiment [18], -0.00574; in experiment [19] it was -0.286. Also, the z-score in experiment [20] is -1.16 (inactive). The compound also showed a composite z-score in experiment [2] of 1.99.
As to `O=C1O[C@H](c2ccccc2)[C@H](c2ccccc2)N2[C@H]1[C@@H](C(=O)Nc1nc3ccccc3s1)[C@]1(C(=O)Nc3ccc(C#CCCO)cc31)[C@H]2c1ccc(OCCO)cc1`, the z-score in experiment [1] was -0.448 (inactive); in [3], 3.09 (inactive); in experiment [4], 2.02 (inactive); in [5], 0.97 (inactive); in [6], 2 (inactive); in experiment [7], -0.472. For the same compound, the z-score in [8] was 1.18 (inactive); in experiment [9], 0.111 (inactive); in [10], 0.278; in experiment [11], 0.233; in experiment [12], 0.205; in experiment [13] it was 1.03. The z-score is -0.265 in [14]; 0.743 in [15]; -3.28 in experiment [16]; 0.491 (inactive) in experiment [17]; -0.995 in [18]; -1.49 in experiment [19]. Besides, the z-score in experiment [20] was 0.441 (inactive). Moreover, the composite z-score in [2] came out at 1.34.
Consider `COc1ccc(CCNC(=O)[C@@]2(C)c3ccccc3C(=O)N(Cc3cc(F)cc(C(F)(F)F)c3)[C@H]2c2ccc(CO)cc2)cc1`, for which the z-score is 0.753 (inactive) in [1]; 8.08 (active) in experiment [3]; 0.906 (inactive) in experiment [4]; 1.24 (inactive) in experiment [5]; 0.526 (inactive) in experiment [6]; 0.0269 in experiment [7]. In addition, the z-score in experiment [8] was -1.38 (inactive); in experiment [9] it was -1.28 (inactive); in experiment [10], -1.5; in experiment [11] it was 0.805; in [12] it was 0.766; in [13], 0.41. For the same compound, the z-score is -1.86 in experiment [14]; -2.07 in experiment [15]; 0.857 in experiment [16]; -0.633 (inactive) in [17]; -0.601 in experiment [18]; 1.08 in experiment [19]. In addition, the z-score in experiment [20] was 0.396 (inactive). This compound returned a composite z-score in experiment [2] of -0.045.
As to `O=C(O)[C@@]1(CCS(=O)(=O)c2ccccc2)COC(c2ccc(OCCCO)cc2)=N1`, the z-score in experiment [1] was -0.513 (inactive); in experiment [3] it was 1.58 (inactive); in experiment [4] it was -0.783 (inactive); in experiment [5], -0.821 (inactive); in experiment [6] it was -0.392 (inactive); in experiment [7], -0.312. Also, the z-score in [8] is -0.0194 (inactive); in [9], 0.85 (inactive); in [10], 0.779; in experiment [11] it was 0.518; in experiment [12], -0.664; in experiment [13], -0.0551. Also, the z-score was -1.69 in [14]; -0.658 in experiment [15]; -1.13 in experiment [16]; 0.148 (inactive) in experiment [17]; 0.943 in experiment [18]; -0.436 in [19]. Besides, the z-score in [20] was 0.221 (inactive). Moreover, the composite z-score in experiment [2] was -0.0601.
